Data on five compounds can be found in PubChem BioAssay (EPA / NIEHS).

Each structure is given as a SMILES string. Results filed as inconclusive are left out. Activity calls are given as the source filed them. How the source made its calls, unless noted: active means hit-call score of the fitted dose curve at least 0.9, where 1 is the maximum; inactive means score below 0.9.

Assay [1] addresses Nucleoli Translocation, AR (gene 367) (UniProt P10275). Description: UPITT_HCI_U2OS_AR_TIF2_Nucleoli_Antagonist: University of Pittsburgh U2OS Androgen Receptor-Transcriptional Intermediary Factor 2 (AR-TIF2) Antagonism High Content Imaging Assay for Nucleoli Translocation (AID 2283997; active means hit-call score of the fitted dose curve at least 0.9, where 1 is the maximum). In a few lines:
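An antagonist-mode imaging screen: engineered U2OS (AR-RFP, TIF2-GFP) exposed to 20 uM compound, 0.2% DMSO. Activity reflects nucleolar red fluorescence change relative to DHT baseline.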

The target is the same in assay [2]. The assay is described as follows: UPITT_HCI_U2OS_AR_TIF2_Nucleoli_Agonist: University of Pittsburgh U2OS Androgen Receptor-Transcriptional Intermediary Factor 2 (AR-TIF2) Agonism High Content Imaging Assay for Nucleoli Translocation (AID 2283998; active means hit-call score of the fitted dose curve at least 0.9, where 1 is the maximum). In a few lines:
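High-content images quantify nucleolar accumulation of RFP-fused AR in cells also expressing GFP-TIF2; the endpoint is fitted as signal gain versus DMSO controls across final concentrations of 0.195 to 50 uM.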

The target in assay [3] is Ratio of Nucleoli Translocation and Cytoplasm, AR (gene 367) (UniProt P10275). The assay is described as follows: UPITT_HCI_U2OS_AR_TIF2_Nucleoli_Cytoplasm_Ratio_Antagonist: University of Pittsburgh U2OS Androgen Receptor-Transcriptional Intermediary Factor 2 (AR-TIF2) Antagonism High Content Imaging Assay for Ratio of Nucleoli Translocation and Cytoplasm (AID 2283999; active means hit-call score of the fitted dose curve at least 0.9, where 1 is the maximum;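 further: antagonists lower the DHT-driven ratio of nucleolar to cytoplasmic red signal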). In a few lines:
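Read-out is the ratio of nucleolar to cytoplasmic AR-RFP fluorescence, imaged by high-content microscopy in U2OS cells coexpressing TIF2-GFP. Single-point 20 uM screen, triplicate confirmation, then 0.195–50 uM dose response; activity referenced to DHT baseline.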

Assay [4] shares this target. Description: UPITT_HCI_U2OS_AR_TIF2_Nucleoli_Cytoplasm_Ratio_Agonist: University of Pittsburgh U2OS Androgen Receptor-Transcriptional Intermediary Factor 2 (AR-TIF2) Agonism High Content Imaging Assay for Ratio of Nucleoli Translocation and Cytoplasm (AID 2284000; active means hit-call score of the fitted dose curve at least 0.9, where 1 is the maximum;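 further: hits raise the red nucleolar to cytoplasm ratio above vehicle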). In a few lines:
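Primary screen at 20 uM final (0.2% DMSO), then triplicate confirmation and dose-response from 0.195 to 50 uM final (0.5% DMSO). Cells: U2OS with AR-RFP and TIF2-GFP. Endpoint is the nucleoli/cytoplasm red-fluorescence ratio, gain-of-signal vs DMSO.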

Assay [5] is described as follows: CCTE_Simmons_MITO_inhib_resp_rate: CCTE's HepG2 Seahorse XF Respirometric Screening Assay at Inhibited Respiratory State [full ETC block], Simmons Lab (AID 2284006). The note with it: actives raise or lower the signal. In a few lines: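 OCR read-out in the inhibited phase following rotenone/antimycin A, after compound and FCCP injections, in HepG2 cells. Seven concentrations (125 nM to 100 uM final), three biological replicates, 6-min cycles over 72 min; DMSO baseline.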

A short description of assay [6]: CCTE_Simmons_MITO_viability: CellTiter-Glo Viability Assessment for CCTE's HepG2 Seahorse XF Respirometric Screening Assay [post-hoc], Simmons Lab (AID 2284007; active means hit-call score of the fitted dose curve at least 0.9, where 1 is the maximum;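 on AC50: cells exposed to chemical for 90 min before the ATP read; actives lower ATP signal relative to DMSO baseline meaning reduced viability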). In a few lines:
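Luciferase-coupled ATP luminescence, single endpoint. HepG2, post-respirometry. Compound 125 nM–100 uM final, 7 conc., 90 min. n=3 biological, technical singles. DMSO vehicle/baseline; dichlone 10 nM–100 uM, 8 conc., as positive control.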

Assay [7] can be described thus: CCTE_Shafer_MEA_acute_spike_number: CCTE's Neural Acute Assay for Total Number of Spikes, Shafer Lab (AID 2284008).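 On AC50: curve fitted for decrease in spike count so AC50 reflects inhibitors.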 In a few lines:
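Using an adaptive detector set to 8x rms noise, spikes were counted in 40-min windows before and after compound addition (0.03-40 uM) to rat cortical networks at 37 C; the well-level change from baseline was analysed relative to DMSO.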

Assay [8] in a line: CCTE_Shafer_MEA_acute_firing_rate_mean: CCTE's Neural Acute Assay for Mean Firing Rate, Shafer Lab (AID 2284009).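 Further: analyzed for loss of signal so actives lower firing rate relative to DMSO.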 In a few lines:
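Spontaneous spiking of primary rat cortical networks, DIV 13/15, 37 C. Compound 0.03-40 uM, n ≥3 wells; 40 min baseline vs 40 min treated. Endpoint fitted in loss-of-signal direction against DMSO.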

The nature of assay [9]: CCTE_Harrill_HTTr_Viability_MCF7: CCTE's 6-hour Cell Viability Assessment for the High-Throughput Transcriptomics (HTTr) Platform, in MCF-7 cells cultured in DMEM + 10% fetal bovine serum, Harrill Lab (AID 2284010). In a few lines: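 PI exclusion, high-content imaging; 8-pt dilution series, 6 h exposure; bidirectional fit vs DMSO (neg. ctrl/baseline); gain of signal = loss of membrane integrity.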

Assay [10] in a line: CCTE_Harrill_HTTr_Apoptosis_MCF7: CCTE's 6-hour Apoptosis Assessment for the High-Throughput Transcriptomics (HTTr) Platform, in MCF-7 cells cultured in DMEM + 10% fetal bovine serum, Harrill Lab (AID 2284011). In a few lines:
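Apoptosis in MCF-7 cells grown in DMEM with 10% fetal bovine serum was scored after a six hour exposure by high content imaging of caspase-3/7 activation (CellEvent Caspase 3/7 Green), with DMSO serving as negative control and baseline.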

Assay [11] in a line: CCTE_Shafer_MEA_acute_burst_number: CCTE's Neural Acute Assay for Single-Electrode Bursts, Shafer Lab (AID 2284013). In a few lines: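 Burst totals were derived with adaptive spike detection (8x rms threshold) on filtered signals from rat cortical cultures; change relative to pre-treatment baseline after 40-min compound exposure (0.03-40 uM) was fitted in the negative direction against DMSO.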

The nature of assay [12]: CCTE_Shafer_MEA_acute_burst_duration_mean: CCTE's Neural Acute Assay for Mean Burst Duration, Shafer Lab (AID 2284014).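 Further: hits are decreases in mean burst duration relative to DMSO controls.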 In a few lines: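 Acute exposure of mature rat cortical networks (DIV 13 or 15) grown on microelectrode arrays to 0.03-40 uM compound. Mean burst duration compared with the 40-min pre-dose baseline over a 40-min post-dose recording at 37 C.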
Assay [13] can be described thus: CCTE_Shafer_MEA_acute_interburst_interval_mean: CCTE's Neural Acute Assay for Mean Interburst Interval, Shafer Lab (AID 2284016).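 Further: percent change of mean interburst interval versus each well's own pre-dose baseline; curves fitted for decrease in interburst interval relative to DMSO.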 In a few lines: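 MEA recording of spontaneous network bursting in primary rat cortical cultures; mean interburst interval was compared before and after a 40-min compound exposure (0.03-40 uM) and expressed as percent change, relative to DMSO.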

Assay [14] in a line: CCTE_Shafer_MEA_acute_burst_percentage_mean: CCTE's Neural Acute Assay for Percentage of Spikes in a Burst, Shafer Lab (AID 2284017).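 On AC50: curve fitted for loss of signal so potency reflects decreased burst percentage.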 In a few lines: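 Compounds were tested at 0.03-40 uM on primary rat cortical neuron networks grown over microelectrodes, with at least three wells per compound. Spontaneous firing was recorded for 40 min before and 40 min after dosing, and the change in burst percentage was computed per well.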

Assay [15] in a line: CCTE_Shafer_MEA_acute_burst_percentage_std: CCTE's Neural Acute Assay for Standard Deviation of Burst Percentage, Shafer Lab (AID 2284018).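 Further: fitted in the negative direction so actives lower burst percentage SD.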 In a few lines: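 Primary rat cortical neurons on 16-electrode MEA wells were recorded 40 min at baseline (DIV 13 or 15), then 40 min after compound (0.03-40 uM), at 37 C. Well value is SD across electrodes of spikes-in-bursts/total spikes; endpoint is percent change, DMSO-referenced.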

Assay [16] can be described thus: CCTE_Shafer_MEA_acute_per_network_burst_spike_number_mean: CCTE's Neural Acute Assay for Average Number of Spikes in a Network Burst, Shafer Lab (AID 2284019). In a few lines: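 Acute exposure of rat primary cortical networks (DIV 13/15) on MEAs; adaptive spike detection at 8x rms noise, 37 C. Percent change in spikes per network burst after 40 min with compound (0.03-40 uM), negative direction vs DMSO.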

Assay [17] can be described thus: CCTE_Harrill_HTTr_CellCount_MCF7: CCTE's Cell Proliferation Assessment for the High-Throughput Transcriptomics (HTTr) Platform, Harrill Lab (AID 2284012; active means hit-call score of the fitted dose curve at least 0.9, where 1 is the maximum;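 further: count of Hoechst-stained nuclei per well by high-content imaging in MCF-7 cells; cells exposed to compound for six hours; intended direction is loss of nuclei count meaning fewer cells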). In a few lines:
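Readout: Hoechst nuclear count by high-content imaging. MCF-7, 8-point dilution series, 6 h exposure. Bidirectional fit vs DMSO baseline.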

Sequence of Nucleoli Translocation, AR (gene 367) (P10275 whole entry, looked up): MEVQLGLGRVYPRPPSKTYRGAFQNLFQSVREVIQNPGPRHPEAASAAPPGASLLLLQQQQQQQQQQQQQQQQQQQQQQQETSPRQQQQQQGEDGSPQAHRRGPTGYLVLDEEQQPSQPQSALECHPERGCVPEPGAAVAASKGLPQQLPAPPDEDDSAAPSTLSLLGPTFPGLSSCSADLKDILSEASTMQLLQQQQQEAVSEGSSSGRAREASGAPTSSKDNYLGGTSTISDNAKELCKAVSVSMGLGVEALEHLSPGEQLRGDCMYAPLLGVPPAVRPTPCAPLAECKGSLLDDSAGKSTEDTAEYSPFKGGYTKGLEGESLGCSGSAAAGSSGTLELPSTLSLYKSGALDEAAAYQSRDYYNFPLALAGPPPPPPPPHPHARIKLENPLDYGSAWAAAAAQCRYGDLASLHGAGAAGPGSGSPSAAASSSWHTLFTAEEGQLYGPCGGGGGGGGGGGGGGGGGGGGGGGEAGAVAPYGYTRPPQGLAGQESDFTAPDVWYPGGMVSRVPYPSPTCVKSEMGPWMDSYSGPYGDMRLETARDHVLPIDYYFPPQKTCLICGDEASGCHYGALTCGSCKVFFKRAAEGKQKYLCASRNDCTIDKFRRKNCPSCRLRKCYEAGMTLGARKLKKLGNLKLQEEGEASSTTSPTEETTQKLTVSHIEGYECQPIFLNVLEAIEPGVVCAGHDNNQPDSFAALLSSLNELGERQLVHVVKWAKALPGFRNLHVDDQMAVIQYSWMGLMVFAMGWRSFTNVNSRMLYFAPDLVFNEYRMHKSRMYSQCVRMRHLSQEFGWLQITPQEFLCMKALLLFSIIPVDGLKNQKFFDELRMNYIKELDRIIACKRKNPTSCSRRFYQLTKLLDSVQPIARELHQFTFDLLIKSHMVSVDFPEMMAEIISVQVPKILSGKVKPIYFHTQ
Sequence of Ratio of Nucleoli Translocation and Cytoplasm, AR (gene 367) (P10275 whole entry, looked up): as above

As for `Cc1cc(N=Nc2ccccc2C)ccc1N`, the AC50 (as a rule, the concentration at which the activity in the assay is half-maximal) in assay [1] was 26.1 µM (active); in [2], 77.9 µM (active); in [4] it was 84.9 µM (active); in assay [14], 26.6 µM (active); in assay [15] it was 28.9 µM (active). For the same compound, the result in assay [3], in assay [5], in [6], in [7], in assay [8] and in assay [9] was inactive. For the same compound, the outcome in [10], in assay [11], in [12], in assay [13] and in [16] was inactive.

`C[N+](C)(C)CC1CO1` (configuration not stated): the compound was classed as inactive in [2], in [3], in assay [4], in assay [7], in [8] and in [9]. Moreover, the outcome in assay [10], in assay [11], in assay [12], in assay [13], in assay [14] and in [15] was inactive. Also, the result in [16] was inactive.

In the case of `[Cl-].[Cl-].[Hg+2]`, the AC50 in assay [5] was 50 µM (active); in [6] it was 15.3 µM (active); in assay [7], 31.4 µM (active); in assay [8], 31 µM (active); in assay [12] it was 29.8 µM (active); in assay [14], 20 µM (active). In addition, the result in assay [9], in assay [10], in assay [17], in assay [11], in assay [13] and in assay [15] was inactive. The outcome in [16] was inactive.

As to `CC(C)(O)c1cnn2c(-c3ccc(F)c(-c4c(F)cccc4C#N)c3)cnc2n1`, the outcome in [1], in [2], in [4], in assay [9], in [10] and in [17] was inactive. In addition, the result in [12], in [13], in assay [15] and in assay [16] was inactive. Besides, the AC50 is 0.713 µM (active) in assay [7], 0.789 µM (active) in assay [8], 1.18 µM (active) in assay [11] and 20 µM (active) in [14].

Regarding `c1ccc(N=Nc2ccccc2)cc1`, the compound was called inactive in [7], in [8], in assay [9], in assay [10], in [17] and in assay [11]. The compound was classed as inactive in assay [12] and in assay [16]. For the same compound, the values for the AC50 in assay [13], in assay [14] and in assay [15] were 34.6 µM (active), 26.8 µM (active) and 36.2 µM (active), respectively.
